Results on eleven compounds are retold here after PubChem BioAssay (EPA / NIEHS).

Activity calls are given as the source filed them. Rule for the calls: active = hit-call score of the fitted dose curve at least 0.9, where 1 is the maximum; inactive = score below 0.9.

A short description of the assay: CCTE_Shafer_MEA_acute_spike_number: CCTE's Neural Acute Assay for Total Number of Spikes, Shafer Lab (AID 2284008).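 For AC50: curve fitted for decrease in spike count so AC50 reflects inhibitors.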 In outline: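 Total spike count from 40 min recordings before and during compound exposure (0.03-40 uM), given as per-well percent change. Cortical cultures from rat, DIV 13 or 15, 37 C; adaptive detection threshold 8x rms noise.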
`Cc1nc(N(C)C)nc(OC(=O)N(C)C)c1C`: the compound was called inactive.
Still for that read-out and setting: with `N#CN=C1SCCN1Cc1ccc(Cl)nc1` the entry was “inactive”; with `CCCN(CC)CC1COC2(CCC(C(C)(C)C)CC2)O1` (stereo unspecified), “inactive”.
With `C=C(C)CN(CC)c1c([N+](=O)[O-])cc(C(F)(F)F)cc1[N+](=O)[O-]`, the AC50 (commonly the concentration giving half of the maximal activity seen) was 31.9 µM (active).
On the same count and under the same terms, with `CCCC(=NOCC)C1=C(O)CC(CC(C)SCC)CC1=O` (stereo unspecified) the figure was 11.1 µM (active).
Consider `Clc1nc(Cl)nc(Nc2ccccc2Cl)n1`, for which the call was inactive.
The same measure, in the same setting: with `CC1(C)C(C(=O)OC(C#N)c2cccc(Oc3ccccc3)c2)C1(C)C` (stereo unspecified) the entry was “inactive”; with `O=C(Nc1ccccc1-c1ccc(Cl)cc1)c1cccnc1Cl`, “inactive”; with `CNC(=O)Oc1cccc2ccccc12`, “inactive”.
On the same count and under the same terms, then `CC(C)C1(C)N=C(c2ncccc2C(=O)O)NC1=O` (stereo unspecified), with “inactive”.
As to `CCOc1cc(C(C)(C)C)ccc1C1COC(c2c(F)cccc2F)=N1` (stereo unspecified), the half-maximal activity concentration (AC50) is 3.32 µM (active).
